The values that follow come from publication PMC7862700, “An all-to-all approach to the identification of sequence-specific readers for epigenetic DNA modifications on cytosine”.

What all share (assay): DAPPL (digital affinity profiling via proximity ligation, sequencing); 10 mM Tris-HCl pH 7.5, 50 mM NaCl, 1 mM DTT, 4% glycerol, room temperature, 30 min; GST-TFs on glutathione beads, 16-mer random dsDNA library, 0.1% formaldehyde crosslink after washing; high values mean tight binding
For one assay, the target named is T1, FEV (Homo sapiens, UniProt Q99581 1-238).
T1 sequence: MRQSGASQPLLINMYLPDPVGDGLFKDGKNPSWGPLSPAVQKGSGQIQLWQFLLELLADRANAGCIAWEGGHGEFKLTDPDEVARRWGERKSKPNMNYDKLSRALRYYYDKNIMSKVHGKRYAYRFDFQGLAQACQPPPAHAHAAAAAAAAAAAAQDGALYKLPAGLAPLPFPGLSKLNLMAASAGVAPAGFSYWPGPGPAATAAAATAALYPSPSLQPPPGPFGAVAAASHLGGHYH
The note with it: protein: recombinant; tags: N-terminal GST; dsDNA, one strand shown. A digest of the protocol: (§1)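 Binding signal is each hexamer's read frequency for a factor divided by its frequency in the tag-only sample. The factors were GST-fused human transcription factors from yeast, captured on glutathione beads, DNA-barcoded and pooled with that sample. Pools were incubated with 200 nmole of a random double-stranded 16-mer DNA library in Tris/NaCl/DTT/glycerol buffer at room temperature for 30 min, then washed, crosslinked with 0.1% formaldehyde, proximity-ligated with BsaI/T4 ligase (1 h, 37 °C), PCR-amplified and sequenced on an Illumina NextSeq500.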

A further assay concerns the target ETV5 (Homo sapiens, UniProt P41161 1-510). The note with it: protein: recombinant; tags: N-terminal GST; dsDNA, one strand shown. Summed up:
as §1

The target in the next assay is HSF1 (Homo sapiens, UniProt Q00613 1-529). The note with it: protein: recombinant; tags: N-terminal GST; chain copies: 3; dsDNA, one strand shown. A digest of the protocol:
as §1

In the next assay the target is T2, SPIC (Homo sapiens, UniProt Q8N5J4 1-248).
T2 sequence: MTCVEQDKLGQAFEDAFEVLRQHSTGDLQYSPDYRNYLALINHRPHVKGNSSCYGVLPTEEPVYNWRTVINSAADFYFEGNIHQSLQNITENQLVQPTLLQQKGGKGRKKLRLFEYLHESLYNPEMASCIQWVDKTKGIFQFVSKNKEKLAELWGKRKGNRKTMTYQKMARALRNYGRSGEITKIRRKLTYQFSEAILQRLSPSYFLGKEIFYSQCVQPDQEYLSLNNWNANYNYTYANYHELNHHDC
The note with it: protein: recombinant; tags: N-terminal GST; dsDNA, one strand shown. Summed up:
as §1

The target in a further assay is ELF4 (Homo sapiens, UniProt Q99607 1-663). Conditions: protein: recombinant; tags: N-terminal GST; dsDNA, one strand shown. A digest of the protocol:
as §1

In another assay the target is T3, ELK4 (Homo sapiens, UniProt P28324-2 1-405).
T3 sequence: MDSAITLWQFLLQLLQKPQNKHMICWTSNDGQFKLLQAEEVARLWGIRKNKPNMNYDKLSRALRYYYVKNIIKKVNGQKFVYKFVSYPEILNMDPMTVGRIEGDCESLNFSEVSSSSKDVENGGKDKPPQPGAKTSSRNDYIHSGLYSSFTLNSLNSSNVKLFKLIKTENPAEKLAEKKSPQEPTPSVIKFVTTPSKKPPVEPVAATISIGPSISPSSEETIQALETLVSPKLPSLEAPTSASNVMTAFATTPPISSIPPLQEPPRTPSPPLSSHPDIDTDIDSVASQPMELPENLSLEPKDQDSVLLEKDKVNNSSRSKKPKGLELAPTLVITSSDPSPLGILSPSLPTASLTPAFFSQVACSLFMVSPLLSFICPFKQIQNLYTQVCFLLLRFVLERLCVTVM
Conditions: protein: recombinant; tags: N-terminal GST; dsDNA, one strand shown. Summed up:
as §1

For the next assay, the target named is T4, ELF3 (Homo sapiens, UniProt P78545 1-371).
T4 sequence: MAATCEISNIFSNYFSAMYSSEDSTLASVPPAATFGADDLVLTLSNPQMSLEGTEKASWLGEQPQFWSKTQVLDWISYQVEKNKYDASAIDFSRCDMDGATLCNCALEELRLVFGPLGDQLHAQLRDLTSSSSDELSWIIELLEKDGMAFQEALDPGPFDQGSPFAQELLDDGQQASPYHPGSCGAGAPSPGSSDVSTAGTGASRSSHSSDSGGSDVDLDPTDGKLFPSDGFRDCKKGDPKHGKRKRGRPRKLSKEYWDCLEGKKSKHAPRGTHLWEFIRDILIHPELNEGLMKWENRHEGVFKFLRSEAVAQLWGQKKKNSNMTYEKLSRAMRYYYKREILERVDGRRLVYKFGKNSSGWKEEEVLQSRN
The note with it: protein: recombinant; tags: N-terminal GST; dsDNA, one strand shown. A digest of the protocol:
as §1

For a further assay, the target named is CRX (Homo sapiens, UniProt O43186 1-299). Conditions: protein: recombinant; tags: N-terminal GST; dsDNA, one strand shown. A digest of the protocol:
as §1

Another assay concerns the target ETV1 (Homo sapiens, UniProt P50549 1-477). Conditions: protein: recombinant; tags: N-terminal GST; dsDNA, one strand shown. Summed up: as §1

Chain of CRX (O43186 whole entry): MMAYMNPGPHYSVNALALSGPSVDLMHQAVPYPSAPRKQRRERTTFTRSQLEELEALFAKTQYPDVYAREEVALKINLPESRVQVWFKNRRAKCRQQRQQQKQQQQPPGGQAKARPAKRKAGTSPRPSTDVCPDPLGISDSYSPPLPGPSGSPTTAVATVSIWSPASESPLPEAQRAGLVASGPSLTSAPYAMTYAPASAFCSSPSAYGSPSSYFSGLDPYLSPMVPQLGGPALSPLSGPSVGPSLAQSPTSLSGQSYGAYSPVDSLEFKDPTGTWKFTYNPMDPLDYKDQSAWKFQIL
Chain of ELF4 (Q99607 whole entry): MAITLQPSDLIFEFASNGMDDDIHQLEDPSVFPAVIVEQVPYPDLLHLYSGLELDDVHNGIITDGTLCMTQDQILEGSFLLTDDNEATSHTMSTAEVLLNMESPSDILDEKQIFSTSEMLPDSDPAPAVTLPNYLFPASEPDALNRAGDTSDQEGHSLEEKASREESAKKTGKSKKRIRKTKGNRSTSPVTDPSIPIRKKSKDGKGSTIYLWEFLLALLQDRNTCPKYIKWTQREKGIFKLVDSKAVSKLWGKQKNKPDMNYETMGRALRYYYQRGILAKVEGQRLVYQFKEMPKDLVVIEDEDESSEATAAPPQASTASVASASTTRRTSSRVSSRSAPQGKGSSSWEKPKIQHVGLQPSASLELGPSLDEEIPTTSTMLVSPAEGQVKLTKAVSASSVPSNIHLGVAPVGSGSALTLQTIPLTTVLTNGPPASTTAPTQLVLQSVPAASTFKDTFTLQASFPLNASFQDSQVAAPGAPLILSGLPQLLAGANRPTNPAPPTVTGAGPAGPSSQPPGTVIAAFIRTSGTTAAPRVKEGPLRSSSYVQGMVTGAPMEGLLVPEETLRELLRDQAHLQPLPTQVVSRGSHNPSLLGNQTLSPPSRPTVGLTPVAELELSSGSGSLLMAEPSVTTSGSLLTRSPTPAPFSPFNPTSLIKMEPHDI
Chain of ETV1 (P50549 whole entry): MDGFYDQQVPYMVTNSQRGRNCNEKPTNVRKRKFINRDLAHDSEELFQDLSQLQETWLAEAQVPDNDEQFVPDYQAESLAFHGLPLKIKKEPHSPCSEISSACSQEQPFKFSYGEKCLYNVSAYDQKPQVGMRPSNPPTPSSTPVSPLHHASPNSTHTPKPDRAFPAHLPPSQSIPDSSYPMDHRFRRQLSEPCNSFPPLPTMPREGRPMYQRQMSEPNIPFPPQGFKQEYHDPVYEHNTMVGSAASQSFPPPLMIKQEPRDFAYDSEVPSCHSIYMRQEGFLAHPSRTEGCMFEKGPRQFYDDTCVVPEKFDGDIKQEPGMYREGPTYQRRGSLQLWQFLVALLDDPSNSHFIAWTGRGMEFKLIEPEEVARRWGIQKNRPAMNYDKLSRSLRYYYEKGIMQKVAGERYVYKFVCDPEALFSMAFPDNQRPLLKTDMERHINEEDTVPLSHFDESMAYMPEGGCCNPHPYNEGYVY
Chain of ETV5 (P41161 whole entry): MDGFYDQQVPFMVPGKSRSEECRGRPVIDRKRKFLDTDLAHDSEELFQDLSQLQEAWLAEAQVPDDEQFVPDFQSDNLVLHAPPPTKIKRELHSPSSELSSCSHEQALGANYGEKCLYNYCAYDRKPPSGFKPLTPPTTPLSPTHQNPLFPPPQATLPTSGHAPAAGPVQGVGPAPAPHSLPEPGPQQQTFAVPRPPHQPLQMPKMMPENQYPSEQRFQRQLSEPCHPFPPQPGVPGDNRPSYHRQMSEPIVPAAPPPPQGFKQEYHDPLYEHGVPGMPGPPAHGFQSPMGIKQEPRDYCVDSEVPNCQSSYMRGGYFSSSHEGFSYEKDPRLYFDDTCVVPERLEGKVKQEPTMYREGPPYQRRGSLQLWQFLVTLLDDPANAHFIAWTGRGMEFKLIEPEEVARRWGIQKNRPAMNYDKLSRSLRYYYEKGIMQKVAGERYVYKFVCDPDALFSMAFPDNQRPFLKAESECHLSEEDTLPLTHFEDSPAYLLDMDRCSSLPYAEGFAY
Chain of HSF1 (Q00613 whole entry): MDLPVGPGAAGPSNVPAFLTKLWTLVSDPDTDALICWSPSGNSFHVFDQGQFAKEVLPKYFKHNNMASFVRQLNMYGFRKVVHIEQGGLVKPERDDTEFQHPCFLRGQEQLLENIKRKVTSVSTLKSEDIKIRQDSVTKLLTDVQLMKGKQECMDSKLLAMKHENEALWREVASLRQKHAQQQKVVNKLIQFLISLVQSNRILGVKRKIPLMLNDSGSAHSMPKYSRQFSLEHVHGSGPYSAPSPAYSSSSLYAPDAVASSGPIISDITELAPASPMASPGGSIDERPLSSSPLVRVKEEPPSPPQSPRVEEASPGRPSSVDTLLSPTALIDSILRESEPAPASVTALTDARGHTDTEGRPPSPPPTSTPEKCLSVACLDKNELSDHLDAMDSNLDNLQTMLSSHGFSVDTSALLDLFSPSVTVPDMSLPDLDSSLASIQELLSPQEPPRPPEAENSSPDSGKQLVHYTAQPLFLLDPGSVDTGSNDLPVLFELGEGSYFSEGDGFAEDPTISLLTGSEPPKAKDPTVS

As for AGCCTC, the binding signal is 1.27 fold enrichment (6-mer frequency, TF over GST control) with FEV; 1.27 fold enrichment (6-mer frequency, TF over GST control) with ETV5; 1.3 fold enrichment (6-mer frequency, TF over GST control) in the assay with HSF1; 1.25 fold enrichment (6-mer frequency, TF over GST control) with SPIC; 1.36 fold enrichment (6-mer frequency, TF over GST control) with ELF4; 1.13 fold enrichment (6-mer frequency, TF over GST control) in the assay with ELK4. Also, the binding signal in the assay with ELF3 is 1.22 fold enrichment (6-mer frequency, TF over GST control); in the assay with CRX, 1.33 fold enrichment (6-mer frequency, TF over GST control); with ETV1, 1.13 fold enrichment (6-mer frequency, TF over GST control).

For the sequence CGAACT, the binding signal with FEV was 1.16 fold enrichment (6-mer frequency, TF over GST control); in the assay with ETV5, 1.19 fold enrichment (6-mer frequency, TF over GST control); with HSF1, 1.48 fold enrichment (6-mer frequency, TF over GST control); with SPIC, 1.01 fold enrichment (6-mer frequency, TF over GST control); with ELF4, 1.12 fold enrichment (6-mer frequency, TF over GST control); with ELK4 it was 1.15 fold enrichment (6-mer frequency, TF over GST control). The binding signal is 1.02 fold enrichment (6-mer frequency, TF over GST control) with ELF3; 1.05 fold enrichment (6-mer frequency, TF over GST control) with CRX; 1.1 fold enrichment (6-mer frequency, TF over GST control) with ETV1.

With GTTTAT, the binding signal in the assay with FEV is 1.02 fold enrichment (6-mer frequency, TF over GST control); with ETV5, 1.07 fold enrichment (6-mer frequency, TF over GST control); with HSF1, 1.14 fold enrichment (6-mer frequency, TF over GST control); with SPIC it was 1.12 fold enrichment (6-mer frequency, TF over GST control); with ELF4, 1.07 fold enrichment (6-mer frequency, TF over GST control); with ELK4, 1.05 fold enrichment (6-mer frequency, TF over GST control). For the same sequence, the binding signal in the assay with ELF3 was 1.27 fold enrichment (6-mer frequency, TF over GST control); in the assay with CRX it was 1.33 fold enrichment (6-mer frequency, TF over GST control); in the assay with ETV1 it was 1.03 fold enrichment (6-mer frequency, TF over GST control).

As to GAATAT, the binding signal is 1.03 fold enrichment (6-mer frequency, TF over GST control) in the assay with FEV; 1.07 fold enrichment (6-mer frequency, TF over GST control) with ETV5; 1.67 fold enrichment (6-mer frequency, TF over GST control) in the assay with HSF1; 1.13 fold enrichment (6-mer frequency, TF over GST control) in the assay with SPIC; 1.05 fold enrichment (6-mer frequency, TF over GST control) with ELF4; 1.07 fold enrichment (6-mer frequency, TF over GST control) with ELK4. The binding signal in the assay with ELF3 is 1.09 fold enrichment (6-mer frequency, TF over GST control); in the assay with CRX, 1.2 fold enrichment (6-mer frequency, TF over GST control); with ETV1, 1.03 fold enrichment (6-mer frequency, TF over GST control).

With AAAGTT, the binding signal is 1.01 fold enrichment (6-mer frequency, TF over GST control) with FEV; 1.16 fold enrichment (6-mer frequency, TF over GST control) with ETV5; 1.43 fold enrichment (6-mer frequency, TF over GST control) with HSF1; 1.03 fold enrichment (6-mer frequency, TF over GST control) with SPIC; 1.14 fold enrichment (6-mer frequency, TF over GST control) with ELF4; 1.19 fold enrichment (6-mer frequency, TF over GST control) in the assay with ELK4. Further, the binding signal was 1.1 fold enrichment (6-mer frequency, TF over GST control) with ELF3; 1.22 fold enrichment (6-mer frequency, TF over GST control) in the assay with CRX; 1.07 fold enrichment (6-mer frequency, TF over GST control) with ETV1.

GGTACT: the binding signal was 1.28 fold enrichment (6-mer frequency, TF over GST control) in the assay with FEV; 1.39 fold enrichment (6-mer frequency, TF over GST control) with ETV5; 1.05 fold enrichment (6-mer frequency, TF over GST control) with HSF1; 1.24 fold enrichment (6-mer frequency, TF over GST control) in the assay with SPIC; 1.24 fold enrichment (6-mer frequency, TF over GST control) in the assay with ELF4; 1.19 fold enrichment (6-mer frequency, TF over GST control) with ELK4. In addition, the binding signal with ELF3 was 1.03 fold enrichment (6-mer frequency, TF over GST control); with CRX, 1.05 fold enrichment (6-mer frequency, TF over GST control); in the assay with ETV1, 1.26 fold enrichment (6-mer frequency, TF over GST control).

For TAAAGC, the binding signal is 1.04 fold enrichment (6-mer frequency, TF over GST control) in the assay with FEV; 1.09 fold enrichment (6-mer frequency, TF over GST control) in the assay with ETV5; 1.33 fold enrichment (6-mer frequency, TF over GST control) in the assay with HSF1; 1.1 fold enrichment (6-mer frequency, TF over GST control) with SPIC; 1.05 fold enrichment (6-mer frequency, TF over GST control) with ELF4; 1.1 fold enrichment (6-mer frequency, TF over GST control) in the assay with ELK4. Further, the binding signal with ELF3 is 1.06 fold enrichment (6-mer frequency, TF over GST control); in the assay with CRX it was 1.87 fold enrichment (6-mer frequency, TF over GST control); with ETV1, 1.08 fold enrichment (6-mer frequency, TF over GST control).
